CYP2C9 inh: human CYP2C9 inhibition; CYP2C9 Supersomes, luciferin-H conversion, luminescence; inhibition, % at 5 µM; 96,000 tested, 20% active; AID 777;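 active = blocking of liver enzyme CYP2C9 beyond about 50% at 5 µM, limit read from the data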
CYP2C19 inh: blocks human cytochrome P450 2C19 | 96,000 tested, 21% active | inhibition, % at 5 µM | AID 778 | CYP2C19 Supersomes, luciferin-H EGE luminescence, 30 min;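 active = CYP2C19 inhibition above a set limit at 5 µM in the primary screen, cut at about 50% in these data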;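 also: plate controls were negative control wells for no effect and 2.5 mM tranylcypromine positive control for full effect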
Target sequence (P33261 whole entry, looked up): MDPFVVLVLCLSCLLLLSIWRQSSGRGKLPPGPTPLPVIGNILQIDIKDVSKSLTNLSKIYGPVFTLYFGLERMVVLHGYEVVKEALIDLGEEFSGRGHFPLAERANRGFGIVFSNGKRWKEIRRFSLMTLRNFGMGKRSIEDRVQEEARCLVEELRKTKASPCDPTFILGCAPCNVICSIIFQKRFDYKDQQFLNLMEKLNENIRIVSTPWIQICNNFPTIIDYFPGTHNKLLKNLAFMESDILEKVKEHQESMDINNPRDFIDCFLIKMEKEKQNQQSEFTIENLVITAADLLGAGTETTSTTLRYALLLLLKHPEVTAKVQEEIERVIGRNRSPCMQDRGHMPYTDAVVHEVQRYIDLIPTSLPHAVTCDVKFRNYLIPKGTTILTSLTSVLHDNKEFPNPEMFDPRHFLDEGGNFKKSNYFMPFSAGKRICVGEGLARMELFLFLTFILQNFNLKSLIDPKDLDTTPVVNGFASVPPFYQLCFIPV
PLAP activator: activates human placental alkaline phosphatase; P05187; purified PLAP enzyme, luminescent substrate read-out; stronger effect = higher value; 96,000 tested, 1.2% active; activation fold at 20 µM; in the data active = activation fold above about 2
CYP2C19 act: cytochrome P450 2C19 (human) activation; activation factor at 5 µM; 96,000 tested, under 10 active; recombinant CYP2C19, luciferin-H EGE luminescence; stronger effect = higher value; 0 = fully inhibited enzyme, 1 = untreated enzyme; AID 1025; P33261;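 active = activation factor of at least 2 at 5 µM in the primary screen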;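 also: 0 = wells with 2.5 mM tranylcypromine and 1 = vehicle-only wells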
CYP2C9 act: increases human cytochrome P450 2C9 activity; 96,000 tested, 1.4% active; recombinant CYP2C9, luciferin-H conversion, luminescence; stronger effect = higher value; factor 1 = untreated enzyme, 0 = blocked; P11712; activation factor at 5 µM;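 active = activation factor of 2 or more for CYP2C9 at a 5 µM dose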;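 also: 0 = sulfaphenazole-blocked wells and 1 = vehicle-only wells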
The depositor's hits bear a star; . = no result given. Rows were chosen to be rich in hits. Some 31% of all compounds tested hit in one or more screens of this group.

SMILES	CYP2C9 inh	CYP2C19 inh	PLAP activator	CYP2C19 act	CYP2C9 act
O=C(COc1ccccc1Cl)Nc1ccc2c(c1)OCCO2	21.8	30.0	0.8	0.7	0.8
COc1ccc(/C=N/NS(=O)(=O)c2ccc(C)cc2)cc1OC(=O)c1ccc(C)cc1	88.1*	4.4	1.9	1	0.1
CCOC(=O)Cc1cc(OC)c(OC)cc1Cc1cc(OC)c(OC)cc1CC(=O)OCC	23.1	55.3*	1.4	0.4	0.8
CC1(C)N=C(SCC(=O)Nc2ccc(Cl)cc2)C(c2ccc(Cl)cc2)=N1	40.5	38.0	1.1	0.6	0.6
Cc1ccccc1N(CC(=O)NCCc1ccccc1)C(=O)c1ccc(N2CCCC2)nc1	95.0*	56.9*	1.6	0.4	0.1
CC1(C)C(=O)C2(CCCC2)C(=O)OC1c1ccco1 (stereo not given)	20.4	64.0*	1.1	0.4	0.8
COc1ccc(/C=N/OCc2nc3c4c(ncn3n2)Oc2ccc3ccccc3c2C4c2ccccc2)cc1 (stereo not given)	15.2	69.3*	1.1	0.3	0.8
CN(C(=O)CSc1nnc(Cc2ccccc2F)n1N)C1CCS(=O)(=O)C1 (stereo not given)	-6.7	-6.2	0.8	1.1	1.1
O=C(Nc1cccc(Br)c1)/C(=C\c1cccnc1)NC(=O)c1ccco1	14.1	3.8	1.1	1	0.9
Cn1c(N)c(C(=O)COC(=O)Cc2ccsc2)c(=O)n(C)c1=O	-7.0	-0.7	1.1	1	1.1
CCOC(=O)Nc1ccc(OC)cc1S(=O)(=O)N1CCCCC1	-7.5	62.8*	0.9	0.4	1.1
COc1ccc(CN2CCc3ccccc3C2)c(OC)c1OC	2.9	61.2*	1.1	0.4	1
CCOC(=O)C1CCN(C(=O)COC(=O)c2ccc(Br)o2)CC1	22.7	23.9	1	0.8	0.8
COc1cccc(-n2c(C)nc3c(cnn3-c3ccc(Cl)cc3)c2=O)c1	4.9	-6.1	0.9	1.1	1
O=C(CCSc1nc(-c2ccc3c(c2)OCO3)cc(C(F)(F)F)n1)NCc1ccco1	65.2*	69.1*	0.9	0.3	0.3
Nc1cccc2c1C(=O)N(C(=O)c1ccc(S(=O)(=O)N3CCCCCC3)cc1)C2=O	57.0*	28.7	1.3	0.7	0.4
CC(C)(C)c1nc(SCC(=O)NCc2ccco2)c2ccccc2n1	65.4*	93.9*	1.4	0.1	0.3
Cc1ccc(C)c(NC(=O)c2sc(Cl)nc2-c2ccccc2)c1	39.1	44.9	0.9	0.6	0.6
Cc1ccc(-c2nnn(CC(=O)N3CCCCC3)n2)c(-n2cnnn2)c1	-25.4	5.6	1.2	0.9	1.3
CCCCOC(=O)Nc1ccccc1C(N)=O	18.0	22.2	0.9	0.8	0.8
COc1cc(C)nc(Oc2ccc(OCc3ccccc3)nn2)n1	30.6	75.2*	0.9	0.2	0.7
COc1ccc(C(=O)Sc2ccc(C)cc2)cc1OC	-9.7	25.3	1	0.7	1.1
CCn1c(N2CCN(CC(=O)c3c[nH]c4ccccc34)CC2)nc2c1c(=O)[nH]c(=O)n2C	54.0*	37.2	1.6	0.6	0.5
CCOC(=O)C1=C(N)OC2=C(C(=O)CC(C)(C)C2)C1c1ccoc1 (stereo not given)	67.4*	64.3*	1.1	0.4	0.3
Cn1c(SCc2c(F)cccc2Cl)nnc1-c1cccs1	20.0	34.9	0.8	0.7	0.8
SMILES	CYP2C9 inh	CYP2C19 inh	PLAP activator	CYP2C19 act	CYP2C9 act
COC(=O)C(CC(C)C)NC(=O)c1ccc(F)cc1 (stereo not given)	2.7	15.3	0.9	0.8	1
Cc1c(Br)c([N+](=O)[O-])nn1CC(=O)NCc1ccccn1	-2.8	-2.1	1	1	1
CCOc1c(Cl)cc(C(=O)NCCN2CCCCC2)cc1Cl	-5.2	-0.9	1	1	1.1
COc1ccc(N2CCN(CCCNS(=O)(=O)c3ccc4c(c3)oc(=O)n4C)CC2)cc1	-1.7	-7.1	1.4	1.1	1
CCCNC(=O)C(CC)NS(=O)(=O)c1ccc(OC)cc1 (stereo not given)	16.3	1.1	0.9	1	0.8
CCCCc1ccc(NC(=O)CSCc2cc(=O)[nH][nH]2)cc1	15.5	22.8	2.3*	0.8	0.8
CC(C)n1cc(/C=C(\C#N)S(=O)(=O)c2ccccc2)c2ccccc21	69.6*	37.3	1.1	0.6	0.3
NC(=O)c1c(NC(NC(=O)c2ccco2)(C(F)(F)F)C(F)(F)F)sc2c1CCCC2	21.2	19.7	1.2	0.8	0.8
COc1cc(/C=N/NC(=O)c2cccnc2)ccc1OS(=O)(=O)c1ccc(F)cc1	83.4*	66.7*	1.6	0.3	0.2
CCOC(=O)Cc1nc2ccccc2[nH]1	-13.0	11.4	1.4	0.9	1.1
COCCN1C(=O)c2ccccc2C(C(=O)N2CCN(c3ccccc3)CC2)C1c1ccc(F)cc1 (stereo not given)	71.2*	17.9	1.7	0.8	0.3
Cc1ccccc1NS(=O)(=O)c1ccc(NC(=O)c2nc3ncccn3n2)cc1	45.7	11.6	0.9	0.9	0.5
COC(=O)c1c(C(=O)OC)c2oc3ccccc3n2c1Cl	35.5	37.1	0.9	0.6	0.6
CCc1nnc(NC(=O)CSc2nnc(-c3ccccc3O)n2-c2ccc(C)cc2)s1	-14.2	-6.7	1	1.1	1.1
CCCc1cc(-c2[nH]ncc2-c2ccc3c(c2)OCCCO3)c(O)cc1OC	100.3*	86.4*	.	0.1	0
CCOC(=O)c1nn(-c2ccc(C)cc2)cc1C(=O)c1ccccc1	42.7	66.0*	1.6	0.3	0.6
COc1ccc(NC(=O)C2CCC(C)(C(=O)O)C2(C)C)cc1 (stereo not given)	2.5	-8.7	0.9	1.1	1
Oc1ccccc1C1=Nc2ncnn2C(c2ccc(F)cc2)C1 (stereo not given)	48.8	56.6*	1.3	0.4	0.5
CC(NC(=O)c1ccco1)C(=O)N1CCc2ccccc2C1 (stereo not given)	-4.0	28.3	1.2	0.7	1
O=C(Nc1cccc(-c2cn3cccnc3n2)c1)c1ccc2c(c1)OCO2	59.6*	10.0	0.8	0.9	0.4
O=C1c2ccccc2S(=O)(=O)N1Cc1nc2ccccc2s1	39.7	85.6*	0.9	0.1	0.6
COc1cc(/C=C2\SC(c3ccc(C)cc3)=NC2=O)cc(OC)c1O	81.7*	70.7*	0.7	0.3	0.2
COC(=O)c1coc(-c2ccc(C)cc2)c1C(=O)OC	59.4*	78.9*	1.6	0.2	0.4
O=C(c1ccccc1)c1ccc(Oc2ncccn2)cc1	21.3	62.6*	1	0.4	0.8
COc1ccccc1-n1c(SCC(=O)Nc2ccccc2F)nc2[nH]ncc2c1=O	21.6	43.5	1.7	0.6	0.8

Compound activity deposited in PubChem by Sanford-Burnham Center for Chemical Genomics.
